This passage reports composite z-score and z-score results from PubChem BioAssay.

Calls of active or inactive are those of the source.

The subject of assay [1] is PRMT1 (protein arginine N-methyltransferase 1). Kind of assay: small molecules binding arginine methyltransferase PRMT1 – biochemical, small-molecule microarray, 635 nm fluorescence, primary screen (AID 1088).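 Note: binding of Prmt1 protein to compounds spotted on small-molecule microarray slides.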 The conditions noted are these: higher = more signal.
The nature of assay [2]: growth effects on S. cerevisiae YJM789 – YJM789 clinical isolate, OD600, 24 h, basal, primary screen (AID 1089).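 Note: growth of clinical yeast isolate S. cerevisiae YJM 789 seeded 1000 cells per well; test concentration not given here.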 To be noted: higher = more signal, called active from +8 up or from −8 down.
The nature of assay [3]: S. pombe growth modifiers, basal conditions – strain 972, OD600, 24 h, no modulator, primary screen (AID 1090).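 Note: basal condition with compound alone and no growth modifier present; test concentration not given here.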 To be noted: S. pombe 972 growth, higher = more signal, called active from +8 up or from −8 down.
A short description of assay [4]: budding yeast growth modifiers under rapamycin – strain BY4716, OD600, 96 h, primary screen (AID 1091). Note: test concentration not given here. The conditions noted are these: S. cerevisiae BY4716 + rapamycin, higher = more signal, called active from +8 up or from −8 down.
In assay [5] the target is Torsin-1A-interacting protein 2 (Homo sapiens) (UniProt Q8NFQ8). The assay is described as follows: small molecules binding lysate-expressed LULL1 – cell lysate, human LULL1 lysate, 635/667 nm fluorescence, primary screen (AID 1092).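 Note: probe is lysate of COS7 cells overexpressing human LULL1; score merges per-feature 667 nm fluorescence with signal-to-noise.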 The conditions noted are these: small-molecule microarray, hLULL1 lysate binding, 635 nm fluorescence; higher = more signal.
Sequence of Torsin-1A-interacting protein 2 (Homo sapiens) (Q8NFQ8 whole entry, looked up): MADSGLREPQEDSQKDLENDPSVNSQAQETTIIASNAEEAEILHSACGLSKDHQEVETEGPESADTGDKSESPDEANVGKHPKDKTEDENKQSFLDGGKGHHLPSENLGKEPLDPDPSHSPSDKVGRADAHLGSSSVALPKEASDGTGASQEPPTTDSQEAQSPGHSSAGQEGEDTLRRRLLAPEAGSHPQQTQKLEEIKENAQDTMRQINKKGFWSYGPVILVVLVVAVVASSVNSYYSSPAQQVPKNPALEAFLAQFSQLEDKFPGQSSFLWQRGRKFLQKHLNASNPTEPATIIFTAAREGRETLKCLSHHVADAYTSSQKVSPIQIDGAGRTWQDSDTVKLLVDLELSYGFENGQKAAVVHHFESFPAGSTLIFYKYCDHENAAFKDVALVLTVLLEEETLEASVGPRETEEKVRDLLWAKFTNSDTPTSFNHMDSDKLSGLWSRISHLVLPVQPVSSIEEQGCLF
A short description of assay [6]: optical density change of DRC41 E. coli – strain DRC41, OD650, 24 h, E. coli filamentation project, primary screen (AID 1093).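 Note: MC1000 strain lacking acrAB efflux and sulA so SOS filamentation is blocked; test concentration not given here.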 The conditions noted are these: E. coli DRC41 growth, higher = more signal, called active from +8 up or from −8 down.
Assay [7] is described as follows: probe aLefty2 binding to arrayed compounds – biochemical, biotinylated probe, 635/667 nm fluorescence, primary screen (AID 1094).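 Note: score merges spot fluorescence near 667 nm with spot signal-to-noise ratio.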 The conditions noted are these: small-molecule microarray, higher = more signal.
Assay [8] has as its system Noggin (protein binding on small-molecule microarray). The assay is described as follows: small molecules binding Noggin protein – biochemical, 635/667 nm fluorescence, primary screen (AID 1095).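 Note: score merges 667 nm feature fluorescence with signal to noise over triplicate slides.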 The conditions noted are these: 635 nm fluorescence, higher = more signal.
Assay [9] addresses Neurogenic locus notch homolog protein 3 (Homo sapiens) (UniProt Q9UM47). The assay is described as follows: small molecules binding NOTCH3 protein – biochemical, 635/667 nm fluorescence, primary screen (AID 1096). To be noted: small-molecule microarray, 635 nm fluorescence, higher = more signal.
The nature of assay [10]: probe aEGFR binding to arrayed compounds – biochemical, biotinylated probe, 635/667 nm fluorescence, primary screen (AID 1097).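 Note: probe is a biotinylated anti-EGFR antibody binding compounds printed on slides; score combines fluorescence near 667 nm and signal to noise of each spot.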 The conditions noted are these: small-molecule microarray, higher = more signal.

Sequence of Neurogenic locus notch homolog protein 3 (Homo sapiens) (Q9UM47 whole entry, looked up): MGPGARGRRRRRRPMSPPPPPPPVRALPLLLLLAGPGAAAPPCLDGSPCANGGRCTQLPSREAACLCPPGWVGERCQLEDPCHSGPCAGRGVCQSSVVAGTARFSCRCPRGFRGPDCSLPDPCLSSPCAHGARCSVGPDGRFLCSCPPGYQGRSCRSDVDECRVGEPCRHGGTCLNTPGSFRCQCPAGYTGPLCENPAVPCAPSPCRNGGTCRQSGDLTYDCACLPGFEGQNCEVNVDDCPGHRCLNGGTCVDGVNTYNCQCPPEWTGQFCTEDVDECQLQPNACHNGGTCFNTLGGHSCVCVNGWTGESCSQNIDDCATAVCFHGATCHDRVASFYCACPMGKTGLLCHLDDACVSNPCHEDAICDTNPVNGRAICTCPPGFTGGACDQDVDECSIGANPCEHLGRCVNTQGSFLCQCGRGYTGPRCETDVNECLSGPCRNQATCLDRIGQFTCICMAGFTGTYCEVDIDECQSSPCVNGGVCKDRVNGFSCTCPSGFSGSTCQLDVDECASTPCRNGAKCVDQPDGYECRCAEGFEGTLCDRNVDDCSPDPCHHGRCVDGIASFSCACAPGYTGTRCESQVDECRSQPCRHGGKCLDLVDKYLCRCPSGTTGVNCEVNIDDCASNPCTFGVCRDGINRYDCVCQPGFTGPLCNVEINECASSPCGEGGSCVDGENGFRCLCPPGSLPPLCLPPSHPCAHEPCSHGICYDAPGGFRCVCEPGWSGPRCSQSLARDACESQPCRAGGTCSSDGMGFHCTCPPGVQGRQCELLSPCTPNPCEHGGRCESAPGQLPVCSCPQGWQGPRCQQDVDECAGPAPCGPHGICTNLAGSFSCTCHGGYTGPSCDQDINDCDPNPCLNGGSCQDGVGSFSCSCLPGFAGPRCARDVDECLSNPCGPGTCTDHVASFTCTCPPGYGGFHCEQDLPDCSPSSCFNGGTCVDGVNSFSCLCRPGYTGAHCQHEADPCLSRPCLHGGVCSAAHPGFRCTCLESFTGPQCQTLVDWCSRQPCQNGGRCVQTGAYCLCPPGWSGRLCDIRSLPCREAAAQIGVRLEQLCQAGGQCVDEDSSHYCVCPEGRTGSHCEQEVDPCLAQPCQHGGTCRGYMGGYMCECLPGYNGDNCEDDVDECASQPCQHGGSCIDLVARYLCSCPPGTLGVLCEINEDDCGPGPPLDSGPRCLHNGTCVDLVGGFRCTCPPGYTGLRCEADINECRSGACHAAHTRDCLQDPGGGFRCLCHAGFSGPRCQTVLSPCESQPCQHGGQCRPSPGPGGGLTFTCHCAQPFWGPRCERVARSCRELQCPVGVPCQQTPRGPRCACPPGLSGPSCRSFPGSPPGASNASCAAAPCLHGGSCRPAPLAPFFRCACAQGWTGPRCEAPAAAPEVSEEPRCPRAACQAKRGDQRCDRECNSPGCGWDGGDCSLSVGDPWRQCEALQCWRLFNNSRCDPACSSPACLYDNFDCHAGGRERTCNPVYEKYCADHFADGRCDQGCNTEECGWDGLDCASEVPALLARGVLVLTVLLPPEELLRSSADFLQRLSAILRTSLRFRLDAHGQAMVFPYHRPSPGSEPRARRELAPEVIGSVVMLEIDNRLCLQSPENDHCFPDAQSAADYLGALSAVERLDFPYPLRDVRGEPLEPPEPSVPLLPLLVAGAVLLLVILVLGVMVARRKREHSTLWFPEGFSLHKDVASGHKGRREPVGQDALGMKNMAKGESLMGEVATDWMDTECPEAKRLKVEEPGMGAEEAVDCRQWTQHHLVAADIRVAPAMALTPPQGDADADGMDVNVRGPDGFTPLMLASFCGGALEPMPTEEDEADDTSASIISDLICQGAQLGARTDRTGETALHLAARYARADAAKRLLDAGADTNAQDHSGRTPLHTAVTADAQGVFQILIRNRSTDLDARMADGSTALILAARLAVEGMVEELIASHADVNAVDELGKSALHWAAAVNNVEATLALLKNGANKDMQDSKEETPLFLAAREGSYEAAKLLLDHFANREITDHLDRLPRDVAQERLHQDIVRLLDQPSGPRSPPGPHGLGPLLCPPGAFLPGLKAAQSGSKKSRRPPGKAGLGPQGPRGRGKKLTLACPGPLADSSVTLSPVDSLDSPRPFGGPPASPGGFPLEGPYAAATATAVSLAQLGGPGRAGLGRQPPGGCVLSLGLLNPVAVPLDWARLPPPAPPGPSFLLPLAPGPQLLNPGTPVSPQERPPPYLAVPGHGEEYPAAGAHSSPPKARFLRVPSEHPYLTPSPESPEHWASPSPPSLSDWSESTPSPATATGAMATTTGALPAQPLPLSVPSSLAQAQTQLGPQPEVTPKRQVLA

For the molecule `CO[C@H]1COC(=O)[C@H](C)NC(=O)[C@@H](C)COC(=O)CC=C[C@@H]1C`, the composite z-score is 0.748 in assay [1]; -0.498 in assay [5]; -0.103 in assay [7]; 0.3 in assay [8]; 0.674 in [9]; -0.02 in assay [10]. In addition, the z-score in [2] was -0.156 (inactive); in assay [3], 0.473 (inactive); in assay [4] it was -0.564 (inactive); in assay [6] it was 0.2 (inactive).
As for `CCCNC(=O)[C@@H]1c2ccccc2C(=O)N(c2ccc(C)cn2)[C@H]1c1ccc(CO)cc1`, the composite z-score in [1] was 0.129; in [5], 0.553; in assay [7], -0.0769; in assay [8], -1.08; in [9], -0.798; in assay [10] it was -0.299. The z-score in assay [2] was -1.03 (inactive); in [3], -0.144 (inactive); in assay [4], -0.926 (inactive); in assay [6], -0.0365 (inactive).
Take `CC(C)=NOCc1ccc(-c2cc(-c3ccccc3)no2)cc1`: the composite z-score in assay [1] was -1.06; in assay [5], 0.108; in assay [7] it was -0.252; in [8], 0.429; in [9], 0.152; in [10], -0.163. For the same molecule, the z-score is 0.237 (inactive) in assay [2], 0.256 (inactive) in [3], 0.213 (inactive) in assay [4] and 0.383 (inactive) in assay [6].
With `CCc1cccc(NC(=O)O[C@H]2[C@H](OC(=O)Nc3ccc4c(c3)OCO4)[C@@H](OC(=O)Nc3ccc4c(c3)OCO4)[C@@H](OC)O[C@@H]2CO)c1`, the composite z-score was 1.54 in [1]; 3.59 in [5]; 0.166 in assay [7]; 1.22 in assay [8]; 1.08 in [9]; -0.0488 in assay [10]. Besides, the z-score was 1.41 (inactive) in [2], 1.5 (inactive) in assay [3], -2.13 (inactive) in assay [4] and 1.47 (inactive) in [6].
`CO[C@@H]1COC(=O)CC=C[C@@H](C)[C@H](OC)COC(=O)[C@H](COCc2ccccc2)NC(=O)CC=C[C@H]1C`: the composite z-score in assay [1] was 0.234; in assay [5] it was -1.32; in [7], -0.185; in [8] it was 0.846; in [9] it was -0.778; in [10] it was -0.231. Also, the z-score in assay [2] is 0.122 (inactive); in [3] it was -0.556 (inactive); in assay [4], -0.0857 (inactive); in assay [6], 0.024 (inactive).
Consider `CCOC(=O)C[C@H]1[C@H](OC(=O)c2ccc(C(=O)c3ccccc3)cc2)[C@@H](NC(=O)c2ccc(-c3ccccc3)cc2)c2cc(OCCCO)ccc2N1C(=O)c1ccc2ccccc2n1`, for which the composite z-score is 1.44 in [1]; 2.29 in [5]; -0.19 in assay [7]; 0.609 in assay [8]; 1 in [9]; -0.109 in assay [10]. In addition, the z-score in assay [2] is -1.05 (inactive); in assay [3], 0.0048 (inactive); in assay [4] it was 0.276 (inactive); in assay [6], 1.44 (inactive).
In the case of `CC(C)C[C@@H]1NC(=O)[C@H]2C[C@@H](C(=O)NCCCCCCN(C)C)[C@@H](c3cccc(OCCO)c3)N2C1=O`, the composite z-score amounted to 1.53 in assay [1]; 2.12 in assay [5]; 0.173 in assay [7]; 1.19 in assay [8]; 1.04 in assay [9]; 0.0948 in assay [10]. Moreover, the z-score is -1.16 (inactive) in assay [2], 0.184 (inactive) in [3], -0.46 (inactive) in assay [4] and -0.0145 (inactive) in assay [6].
For the molecule `COC(=O)[C@H](C)NC(=O)[C@@H](C)CO`, the composite z-score was 1.46 in [1]; 1.68 in assay [5]; -0.0607 in assay [7]; 0.67 in [8]; 1.07 in [9]; -0.0578 in [10]. Also, the z-score in [2] is 0.0198 (inactive); in assay [3], -0.0164 (inactive); in assay [4], 0.669 (inactive); in [6], -0.8 (inactive).
In the case of `Cn1c(=O)n2n(c1=O)[C@H]1[C@H](O)[C@@H]3O[C@@H]3C(=NOC[C@@H](O)COCc3ccco3)[C@H]1CC2`, the composite z-score in [1] was 0.188; in assay [5], 0.14; in [7], -0.171; in assay [8] it was 0.426; in [9] it was 0.775; in assay [10] it was 0.0574. The z-score in assay [2] was 0.0859 (inactive); in assay [3], 0.171 (inactive); in assay [4] it was -0.36 (inactive); in assay [6], -0.0342 (inactive).
For `CCOC(=O)[C@H](Cc1ccccc1)NC(=O)CCC1CC(OC(=O)NCc2ccc3c(c2)OCO3)CC2(CCCC(COC(=O)NCC(c3ccccc3)c3ccccc3)O2)O1` (stereo not given in full), the composite z-score in [1] is 1.16; in assay [5], 2.34; in assay [7] it was -0.0485; in assay [8] it was 0.955; in [9], 1.06; in assay [10], -0.157. Besides, the z-score was 0.668 (inactive) in assay [2], 0.9 (inactive) in assay [3], 0.687 (inactive) in assay [4] and 0.454 (inactive) in assay [6].
Turning to `O=C1CCCC=C1C(O)CCOCc1ccccc1` (stereo not given), the composite z-score is -0.195 in assay [1]; -1.08 in [5]; -0.224 in assay [7]; 0.355 in assay [8]; -0.834 in assay [9]; -0.0828 in [10]. Further, the z-score in assay [2] was -0.385 (inactive); in [3], -0.82 (inactive); in assay [4], -1.15 (inactive); in assay [6] it was -0.546 (inactive).
As for `O=C1O[C@@H](c2ccccc2)[C@@H](c2ccccc2)N2[C@@H](c3ccc(OCCO)cc3)[C@]3(C(=O)Nc4ccc(C#CCCO)cc43)[C@@H](C(=O)N3CCCCCCC3)[C@H]12`, the composite z-score in assay [1] was 1.54; in assay [5], 3.83; in assay [7], 1.35; in assay [8] it was 1.39; in assay [9], 1.08; in assay [10], 0.249. Besides, the z-score in [2] is 1.15 (inactive); in assay [3] it was -0.507 (inactive); in [4], 2.23 (inactive); in assay [6], 0.694 (inactive).
`C=CC[C@@H]1C=C[C@H](ON=C(C)CCN2CCc3nc(CC)c(CC)cc3C2)[C@@H](CO)O1`: the composite z-score is 1.21 in [1]; 1.07 in assay [5]; 0.0522 in assay [7]; 0.981 in assay [8]; 0.717 in assay [9]; -0.0435 in assay [10]. Moreover, the z-score was -1.12 (inactive) in assay [2], -0.0455 (inactive) in assay [3], -0.384 (inactive) in assay [4] and 0.544 (inactive) in assay [6].
Take `C[C@H](c1ccccc1)N1C(=O)[C@H]2[C@@H]3C(=CC[C@H]2C1=O)C(=O)[C@H]1O[C@H]1[C@H]3O`: the composite z-score in [1] is -0.511; in [5] it was -0.597; in assay [7] it was -0.0305; in assay [8], 0.447; in assay [9], 0.172; in assay [10], -0.138. Moreover, the z-score in [2] was 0.389 (inactive); in assay [3], -1.84 (inactive); in assay [4] it was 0.292 (inactive); in assay [6] it was -0.295 (inactive).
Take `COC(=O)[C@H](C)NC(=O)CCC1CC(OC(=O)NCc2cccc3ccccc23)CC2(CCCC(COC(=O)NCC3CCCCC3)O2)O1` (stereo not given in full): the composite z-score in [1] is 1.55; in [5] it was 3.37; in [7], -0.114; in [8], 0.918; in assay [9] it was 1.06; in [10] it was 0.0278. Moreover, the z-score in assay [2] was -0.0166 (inactive); in assay [3] it was 0.633 (inactive); in assay [4], -0.825 (inactive); in assay [6], -0.639 (inactive).
